Screening results deposited in PubChem by National Center for Advancing Translational Sciences (NCATS).
HCV inh: inhibitors of hepatitis C virus infection. Huh7.5.1 HCVcc-Cre infection, luciferase reporter, 44 h. Potency, µM (doses to about 41.8 µM), for the others: at the top dose activity change, negative = inhibition, actives largely listed as inhibitors. 340,000 compounds, 3.4% hits. AID 651820; note: % is set by controls: 0 for no effect and ±100 for the full control effect
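1,000 cells/well; 4 h culture; + compound; + HCVcc-Cre (~0.5 moi); 44 h; luciferase substrate, RT 15 min; read 15 sec.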
NS1 inh: influenza NS1 inhibition. 270,000 compounds, 0.4% hits. AID 2326. Potency, µM (series often up to 46.1 µM), inactives show at the highest dose activity, positive = more growth; calls by dose curve; note: actives are rising curves; nearly all actives have a fitted effect of over 50% in size
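OD600 was taken as the measure of yeast growth restored by compound in an NS1-expressing S. cerevisiae strain. Cells had been washed out of glucose medium and diluted 1:100 into galactose -URA medium, pH 6.0.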
Pf growth 96h: P. falciparum growth inhibition at 96 hour, primary screen for plastid delayed-death inhibitors; 320,000 compounds, 6.9% hits; Potency, µM (highest dose often 28.7 µM), without a hit: at the highest dose activity change, negative = inhibition, usual class: inhibitors; AID 504834; P. falciparum luciferase reporter growth, 96 h; note: % is set by controls: 0 for no effect and ±100 for the full control effect
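Plates of compound plus infected erythrocytes (2% hematocrit, 0.05% parasitemia final) incubate 96 hours, 37 C, 5% CO2. Detection reagent added; reduced luminescence from the parasites' luciferase reporter flags inhibition.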
AMA1-RON2 inh: AMA1-RON2 (P. falciparum) interaction inhibition | AID 720542 | AlphaScreen AMA1-biotinylated RON2 peptide binding | Potency, µM (series often up to 58.2 µM), for inactives: top-dose activity change, negative = inhibition, usual class: inhibitors | 360,000 compounds, 0.2% hits;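 note: 0% = vehicle wells and -100% = peptide control; nearly all actives have a fitted effect of over 45% in size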
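AMA1 (3D7) with his tag at 25 nM final met compounds first, then biotinylated RON2 peptide at 25 nM; detection used donor plus acceptor beads, 10 µg/mL apiece, read by AlphaScreen after 30 min at room temperature.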
SARS PLP yeast: inhibitors of SARS-CoV papain-like protease in yeast; S. cerevisiae expressing SARS-CoV PLpro, growth rescue; Potency, µM (top dose mostly 32.9 µM), without a hit: at the highest dose activity, positive = growth rescue, actives largely listed as activators; 330,000 compounds, 0.19% hits; AID 485353; calls by dose curve; note: 0% is about no effect; nearly all actives have a fitted effect of over 55% in size
Pf growth 48h: P. falciparum growth inhibition at 48 hours (one generation). P. falciparum luciferase growth in erythrocytes, 48 h. Potency, µM (highest dose often 28.7 µM), inactives show top-dose activity change, negative = inhibition, usual class: inhibitors. 310,000 compounds, 5.9% hits. AID 504832; note: % is set by controls: 0 for no effect and ±100 for the full control effect
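First compound was added to culture medium, then infected red cells at 0.1% parasitemia and 2% hematocrit (final). After incubation at 37 C under 5% CO2, luciferase detection reagent was dispensed and light output recorded.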
Starred values were filed as active, the others as inactive; i = inactive; ? = inconclusive; nt = no result given; ! = a repeat was not active; [ ] = remark or other dose. Most compounds without a hit are left out; they make up all but 12% or so of the library. Unless noted, calls come from the whole dose curve; as a rule, active = well fitted curve in the direction sought with a large enough effect; inconclusive = small, poorly fitted or top-dose-only effect, or another doubt; inactive = no such curve, though single readings can be large; an effect the other way counts as inactive or inconclusive. Potency is the fitted concentration of half-maximal effect.

SMILES	HCV inh	NS1 inh	Pf growth 96h	AMA1-RON2 inh	SARS PLP yeast	Pf growth 48h
O=C(Nc1ccc(CN2CCCCC2)cc1)Nc1ccc(Br)cc1Cl	16µM*	nt	13%	5%	1%	?
Cc1ccc(/C=N/n2c(-c3cccc(Cl)c3)n[nH]c2=S)o1	10%	2%	17%	61%	0%	55%
FC(F)(F)c1cnc(NNC(=S)Nc2ccc(Cl)cc2)c(Cl)c1	?	-29%	7.4µM*	13%	-9%	?
O=C(N/N=C/c1ccc[nH]1)c1cc(-c2ccc(Cl)cc2)nc2ccccc12	?	5%	?	21%	-2%	?
Cc1ccc(-n2c(-c3ccccc3)c[n+]3c2CCc2ccccc2-3)c(C)c1	?	-4%	0%	4%	-8%	0.93µM*
COc1cccc(/C=N/NC(=O)c2cc3c(OC)cccc3[nH]2)c1O	?	25%	1.9µM*	39%	-11%	?
Cc1ccc(C23OC(=O)C(C)(C)C2OC(=O)C3(C)C)cc1 (stereo unspecified)	3%	3%	13µM*	-3%	11%	9.3µM*
COc1ccc(CCn2c(C)c(C(C)=O)c(C(C)=O)c2C)cc1OC	23%	nt	?	-22%	2%	9%
Cc1ccc2nc(NC(=O)c3ccc(OCC4CCCO4)cc3)sc2c1 (stereo unspecified)	8.9µM*	29%	?	21%	8%	-52%
CC1CC(N(C(=O)c2ccccc2Cl)c2ccccc2)c2ccccc2N1 (stereo unspecified)	-21%	8%	12µM*	-5%	-8%	?
CCOC(=O)Cc1csc(NC(=O)Nc2cccc(OC)c2)n1	-7%	5%	10µM*	-2%	0%	?
N#Cc1c(NC(=O)COC(=O)C2CC3C=CC2C3)oc(-c2ccccc2)c1-c1ccccc1 (stereo unspecified)	1%	?	9.3µM*	-4%	-9%	-88%
COCCNC(=O)c1c(N)n(-c2ccccc2)c2nc3ccccc3nc12	?	-9%	?	9%	-2%	?
CCOC(=O)c1c(NC(=O)c2ccccc2)sc2c(O)c(CN(CC)CC)ccc12	?	10%	-4%	0%	0%	1.9µM*
Cc1ccccc1-c1cc2nc(C)c(C)c(=O)n2[nH]1	-9%	4%	3%	-6%	0%	7.4µM*
c1ccc(-c2ccccc2OCCN2CCCC2)cc1	4%	18%	13µM*	-10%	-2%	6%
Cc1[nH]c2ccc(F)cc2c(=O)c1SC(F)(F)C(F)F	?	-7%	-15%	13%	-1%	13µM*
CN(C(=O)COC(=O)c1ccccc1SCC(=O)N1CCCC1)C1CCS(=O)(=O)C1 (stereo unspecified)	25%	2%	20%	5%	-3%	15%
CC(NC(=O)CN1C(=O)NC2(CCCCCCC2)C1=O)c1ccccc1 (stereo unspecified)	14%	nt	nt	10%[11.6 µM]	-2%	nt
CCc1ccc(-c2cc(C)no2)cc1S(=O)(=O)N1CCC(C)CC1	-5%	-5%	?	15%	-15%	-29%
COc1cc(C(=O)/C=C/c2cccnc2)c([N+](=O)[O-])cc1OC	?	nt	?	-8%	4%	2.9µM*
CCN(CC)c1ccc2c(O)cc(=O)oc2c1	11%	nt	74%	6%	-5%	0%
COc1ccc(S(=O)(=O)N(C)C)cc1NC(=O)c1ccc(OCC2CCCO2)cc1 (stereo unspecified)	nt	nt	nt	-1%	nt	nt
Cc1cc(C)cc(C(=O)OCC(=O)N2CCCCCC2)c1	12%	nt	42%	-7%	1%	10%
